# Measured values: article PMC7862700, “An all-to-all approach to the identification of sequence-specific readers for epigenetic DNA modifications on cytosine”
# Key:
# Experiment in all cases: DAPPL (digital affinity profiling via proximity ligation, sequencing); 10 mM Tris-HCl pH 7.5, 50 mM NaCl, 1 mM DTT, 4% glycerol, room temperature, 30 min; GST-TFs on glutathione beads, 16-mer random dsDNA library, 0.1% formaldehyde crosslink after washing; high values mean tight binding
# Settings in all cases: protein: recombinant; tags: N-terminal GST; dsDNA, one strand shown
# ERF = molecular target: T1, ERF (Homo sapiens, UniProt P50548 1-548)
# T1 sequence: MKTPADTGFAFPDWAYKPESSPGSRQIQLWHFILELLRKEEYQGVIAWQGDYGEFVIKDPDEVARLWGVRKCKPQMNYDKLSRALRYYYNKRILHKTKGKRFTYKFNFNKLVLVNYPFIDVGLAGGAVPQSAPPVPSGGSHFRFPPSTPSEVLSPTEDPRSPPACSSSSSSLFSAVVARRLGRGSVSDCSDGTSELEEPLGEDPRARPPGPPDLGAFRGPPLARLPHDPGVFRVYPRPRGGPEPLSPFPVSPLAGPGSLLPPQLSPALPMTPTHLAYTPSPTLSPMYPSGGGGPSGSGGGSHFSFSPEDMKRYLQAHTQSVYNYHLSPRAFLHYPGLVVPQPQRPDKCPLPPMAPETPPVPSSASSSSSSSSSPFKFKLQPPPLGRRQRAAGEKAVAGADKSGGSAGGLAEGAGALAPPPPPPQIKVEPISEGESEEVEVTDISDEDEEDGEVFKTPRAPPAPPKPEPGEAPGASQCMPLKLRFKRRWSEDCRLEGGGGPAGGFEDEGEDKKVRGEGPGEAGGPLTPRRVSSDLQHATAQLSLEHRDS
# Procedure, shortened: (§1)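 Pools were built from human transcription factors expressed in yeast as GST fusions, captured on glutathione beads and DNA-barcoded, along with a tag-only sample. Incubation with 200 nmole of a 16-mer random double-stranded DNA library lasted 30 min at room temperature in Tris/NaCl/DTT/glycerol buffer, and was followed by washing, 0.1% formaldehyde crosslinking, proximity ligation, PCR amplification and Illumina NextSeq500 sequencing. Binding signal is the quotient of each hexamer's read frequency for a factor and its frequency for the tag-only sample.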
# ETV3L = molecular target: T2, ETV3L (Homo sapiens, UniProt Q6ZN32 1-361)
# T2 sequence: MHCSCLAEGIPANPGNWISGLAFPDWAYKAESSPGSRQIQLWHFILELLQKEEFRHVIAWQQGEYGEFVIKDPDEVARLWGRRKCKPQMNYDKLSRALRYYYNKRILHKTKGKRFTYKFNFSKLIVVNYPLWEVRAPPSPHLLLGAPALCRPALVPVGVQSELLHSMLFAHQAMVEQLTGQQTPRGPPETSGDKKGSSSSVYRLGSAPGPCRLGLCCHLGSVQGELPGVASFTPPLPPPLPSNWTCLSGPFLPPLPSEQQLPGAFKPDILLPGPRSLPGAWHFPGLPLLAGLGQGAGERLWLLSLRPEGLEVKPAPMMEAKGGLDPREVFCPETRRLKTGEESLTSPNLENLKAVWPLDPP
# Procedure, shortened: as §1
# ETS2 = molecular target: T3, ETS2 (Homo sapiens, UniProt P15036 1-469)
# T3 sequence: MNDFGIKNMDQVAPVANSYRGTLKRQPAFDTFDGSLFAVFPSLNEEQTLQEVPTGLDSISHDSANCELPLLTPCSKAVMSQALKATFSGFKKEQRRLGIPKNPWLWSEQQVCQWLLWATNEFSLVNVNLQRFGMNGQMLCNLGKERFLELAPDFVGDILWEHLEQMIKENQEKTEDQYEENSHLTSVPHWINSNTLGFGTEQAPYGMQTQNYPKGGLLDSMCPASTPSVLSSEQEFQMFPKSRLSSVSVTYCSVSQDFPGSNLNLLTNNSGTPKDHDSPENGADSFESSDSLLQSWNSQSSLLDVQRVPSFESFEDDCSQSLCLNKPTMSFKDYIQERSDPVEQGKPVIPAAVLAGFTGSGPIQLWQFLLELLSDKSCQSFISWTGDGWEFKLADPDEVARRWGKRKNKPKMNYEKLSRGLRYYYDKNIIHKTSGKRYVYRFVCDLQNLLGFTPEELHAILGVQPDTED
# Procedure, shortened: as §1
# SPDEF = molecular target: T4, SPDEF (Homo sapiens, UniProt O95238 1-335)
# T4 sequence: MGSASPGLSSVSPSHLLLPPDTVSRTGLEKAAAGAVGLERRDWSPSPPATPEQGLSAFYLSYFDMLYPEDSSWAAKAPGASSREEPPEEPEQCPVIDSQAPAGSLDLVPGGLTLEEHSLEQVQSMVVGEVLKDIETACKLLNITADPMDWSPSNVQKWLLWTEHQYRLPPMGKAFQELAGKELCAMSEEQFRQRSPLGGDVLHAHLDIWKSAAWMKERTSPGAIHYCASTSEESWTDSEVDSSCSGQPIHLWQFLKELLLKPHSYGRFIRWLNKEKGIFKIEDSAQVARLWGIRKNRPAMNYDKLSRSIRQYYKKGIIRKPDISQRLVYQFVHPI
# Procedure, shortened: as §1
# ETV7 = molecular target: T5, ETV7 (Homo sapiens, UniProt Q9Y603 1-341)
# T5 sequence: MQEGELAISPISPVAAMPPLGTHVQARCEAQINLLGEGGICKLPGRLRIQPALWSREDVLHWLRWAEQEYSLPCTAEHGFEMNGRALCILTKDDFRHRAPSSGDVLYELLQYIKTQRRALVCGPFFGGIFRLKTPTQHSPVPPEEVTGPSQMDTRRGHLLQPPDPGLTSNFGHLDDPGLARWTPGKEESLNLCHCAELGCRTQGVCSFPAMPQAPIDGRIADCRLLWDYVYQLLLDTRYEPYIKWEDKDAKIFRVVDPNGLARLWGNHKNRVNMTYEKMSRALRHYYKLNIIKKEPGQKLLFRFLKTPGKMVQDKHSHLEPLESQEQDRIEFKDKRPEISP
# Procedure, shortened: as §1
# ELF5 = molecular target: T6, ELF5 (Homo sapiens, UniProt Q9UKW6-2 1-255)
# T6 sequence: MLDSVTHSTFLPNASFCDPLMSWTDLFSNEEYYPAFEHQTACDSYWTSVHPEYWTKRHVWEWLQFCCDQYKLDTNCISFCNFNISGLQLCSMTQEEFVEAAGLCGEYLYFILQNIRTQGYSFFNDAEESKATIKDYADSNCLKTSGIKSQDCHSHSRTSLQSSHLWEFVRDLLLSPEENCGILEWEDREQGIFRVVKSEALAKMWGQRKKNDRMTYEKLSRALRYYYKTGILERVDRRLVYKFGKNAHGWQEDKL
# Procedure, shortened: as §1
# ETV3 = molecular target: T7, ETV3 (Homo sapiens, UniProt P41162-2 1-143)
# T7 sequence: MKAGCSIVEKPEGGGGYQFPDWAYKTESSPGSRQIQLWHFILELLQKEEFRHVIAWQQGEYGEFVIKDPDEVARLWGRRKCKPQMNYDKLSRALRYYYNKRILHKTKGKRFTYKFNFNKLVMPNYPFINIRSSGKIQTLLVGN
# Procedure, shortened: as §1
# ETV6 = ETV6 (Homo sapiens, UniProt P41212 1-452)
# ETV6, sequence (P41212 whole entry): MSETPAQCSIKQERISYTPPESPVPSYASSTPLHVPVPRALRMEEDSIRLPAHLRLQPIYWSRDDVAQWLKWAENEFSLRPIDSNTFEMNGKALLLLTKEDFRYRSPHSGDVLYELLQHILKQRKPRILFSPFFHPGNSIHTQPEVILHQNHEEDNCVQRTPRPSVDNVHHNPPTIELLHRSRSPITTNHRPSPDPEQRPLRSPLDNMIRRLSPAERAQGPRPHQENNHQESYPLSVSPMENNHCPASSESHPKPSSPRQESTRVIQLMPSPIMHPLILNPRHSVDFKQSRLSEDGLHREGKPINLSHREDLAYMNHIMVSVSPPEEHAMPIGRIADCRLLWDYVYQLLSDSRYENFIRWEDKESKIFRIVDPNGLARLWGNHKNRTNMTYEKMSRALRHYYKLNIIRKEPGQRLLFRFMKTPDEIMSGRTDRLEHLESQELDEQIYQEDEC
# Procedure, shortened: as §1
Sequence,binding signal (ERF),binding signal (ETV3L),binding signal (ETS2),binding signal (SPDEF),binding signal (ETV7),binding signal (ELF5),binding signal (ETV3),binding signal (ETV6)
ATTTAA,"1.21 fold enrichment (6-mer frequency, TF over GST control)","1.19 fold enrichment (6-mer frequency, TF over GST control)","1.28 fold enrichment (6-mer frequency, TF over GST control)","1.24 fold enrichment (6-mer frequency, TF over GST control)","1.27 fold enrichment (6-mer frequency, TF over GST control)","1.1 fold enrichment (6-mer frequency, TF over GST control)","1.13 fold enrichment (6-mer frequency, TF over GST control)","1.21 fold enrichment (6-mer frequency, TF over GST control)"
CGATTA,"1.07 fold enrichment (6-mer frequency, TF over GST control)","1.23 fold enrichment (6-mer frequency, TF over GST control)","1.08 fold enrichment (6-mer frequency, TF over GST control)","1.09 fold enrichment (6-mer frequency, TF over GST control)","1.18 fold enrichment (6-mer frequency, TF over GST control)","1.11 fold enrichment (6-mer frequency, TF over GST control)","1.18 fold enrichment (6-mer frequency, TF over GST control)","1.13 fold enrichment (6-mer frequency, TF over GST control)"
TTCTGC,"1.55 fold enrichment (6-mer frequency, TF over GST control)","1.4 fold enrichment (6-mer frequency, TF over GST control)","1.33 fold enrichment (6-mer frequency, TF over GST control)","1.38 fold enrichment (6-mer frequency, TF over GST control)","1.43 fold enrichment (6-mer frequency, TF over GST control)","1.38 fold enrichment (6-mer frequency, TF over GST control)","1.33 fold enrichment (6-mer frequency, TF over GST control)","1.47 fold enrichment (6-mer frequency, TF over GST control)"
ACCAAT,"1.32 fold enrichment (6-mer frequency, TF over GST control)","1.28 fold enrichment (6-mer frequency, TF over GST control)","1.39 fold enrichment (6-mer frequency, TF over GST control)","1.24 fold enrichment (6-mer frequency, TF over GST control)","1.29 fold enrichment (6-mer frequency, TF over GST control)","1.23 fold enrichment (6-mer frequency, TF over GST control)","1.29 fold enrichment (6-mer frequency, TF over GST control)","1.34 fold enrichment (6-mer frequency, TF over GST control)"
CCGGAT,"2.87 fold enrichment (6-mer frequency, TF over GST control)","3.03 fold enrichment (6-mer frequency, TF over GST control)","3.38 fold enrichment (6-mer frequency, TF over GST control)","6.71 fold enrichment (6-mer frequency, TF over GST control)","2.7 fold enrichment (6-mer frequency, TF over GST control)","3.7 fold enrichment (6-mer frequency, TF over GST control)","3.64 fold enrichment (6-mer frequency, TF over GST control)","3.06 fold enrichment (6-mer frequency, TF over GST control)"
CTCCGG,"1.56 fold enrichment (6-mer frequency, TF over GST control)","1.61 fold enrichment (6-mer frequency, TF over GST control)","1.6 fold enrichment (6-mer frequency, TF over GST control)","1.89 fold enrichment (6-mer frequency, TF over GST control)","1.32 fold enrichment (6-mer frequency, TF over GST control)","1.58 fold enrichment (6-mer frequency, TF over GST control)","1.62 fold enrichment (6-mer frequency, TF over GST control)","1.56 fold enrichment (6-mer frequency, TF over GST control)"
TAAATG,"1.24 fold enrichment (6-mer frequency, TF over GST control)","1.39 fold enrichment (6-mer frequency, TF over GST control)","1.38 fold enrichment (6-mer frequency, TF over GST control)","1.35 fold enrichment (6-mer frequency, TF over GST control)","1.31 fold enrichment (6-mer frequency, TF over GST control)","1.16 fold enrichment (6-mer frequency, TF over GST control)","1.31 fold enrichment (6-mer frequency, TF over GST control)","1.31 fold enrichment (6-mer frequency, TF over GST control)"
TTATCT,"1.23 fold enrichment (6-mer frequency, TF over GST control)","1.44 fold enrichment (6-mer frequency, TF over GST control)","1.35 fold enrichment (6-mer frequency, TF over GST control)","1.24 fold enrichment (6-mer frequency, TF over GST control)","1.15 fold enrichment (6-mer frequency, TF over GST control)","1.22 fold enrichment (6-mer frequency, TF over GST control)","1.28 fold enrichment (6-mer frequency, TF over GST control)","1.25 fold enrichment (6-mer frequency, TF over GST control)"
TTCGTA,"1.39 fold enrichment (6-mer frequency, TF over GST control)","1.35 fold enrichment (6-mer frequency, TF over GST control)","1.36 fold enrichment (6-mer frequency, TF over GST control)","1.21 fold enrichment (6-mer frequency, TF over GST control)","1.4 fold enrichment (6-mer frequency, TF over GST control)","1.3 fold enrichment (6-mer frequency, TF over GST control)","1.44 fold enrichment (6-mer frequency, TF over GST control)","1.3 fold enrichment (6-mer frequency, TF over GST control)"
CTATTC,"1.33 fold enrichment (6-mer frequency, TF over GST control)","1.4 fold enrichment (6-mer frequency, TF over GST control)","1.32 fold enrichment (6-mer frequency, TF over GST control)","1.41 fold enrichment (6-mer frequency, TF over GST control)","1.34 fold enrichment (6-mer frequency, TF over GST control)","1.29 fold enrichment (6-mer frequency, TF over GST control)","1.33 fold enrichment (6-mer frequency, TF over GST control)","1.4 fold enrichment (6-mer frequency, TF over GST control)"
AATAAG,"1.32 fold enrichment (6-mer frequency, TF over GST control)","1.18 fold enrichment (6-mer frequency, TF over GST control)","1.24 fold enrichment (6-mer frequency, TF over GST control)","1.26 fold enrichment (6-mer frequency, TF over GST control)","1.19 fold enrichment (6-mer frequency, TF over GST control)","1.27 fold enrichment (6-mer frequency, TF over GST control)","1.29 fold enrichment (6-mer frequency, TF over GST control)","1.33 fold enrichment (6-mer frequency, TF over GST control)"
AAATCA,"1.23 fold enrichment (6-mer frequency, TF over GST control)","1.27 fold enrichment (6-mer frequency, TF over GST control)","1.22 fold enrichment (6-mer frequency, TF over GST control)","1.12 fold enrichment (6-mer frequency, TF over GST control)","1.16 fold enrichment (6-mer frequency, TF over GST control)","1.22 fold enrichment (6-mer frequency, TF over GST control)","1.17 fold enrichment (6-mer frequency, TF over GST control)","1.21 fold enrichment (6-mer frequency, TF over GST control)"
AATCTG,"1.41 fold enrichment (6-mer frequency, TF over GST control)","1.39 fold enrichment (6-mer frequency, TF over GST control)","1.52 fold enrichment (6-mer frequency, TF over GST control)","1.37 fold enrichment (6-mer frequency, TF over GST control)","1.46 fold enrichment (6-mer frequency, TF over GST control)","1.37 fold enrichment (6-mer frequency, TF over GST control)","1.43 fold enrichment (6-mer frequency, TF over GST control)","1.4 fold enrichment (6-mer frequency, TF over GST control)"
AATCAA,"1.17 fold enrichment (6-mer frequency, TF over GST control)","1.24 fold enrichment (6-mer frequency, TF over GST control)","1.18 fold enrichment (6-mer frequency, TF over GST control)","1.11 fold enrichment (6-mer frequency, TF over GST control)","1.16 fold enrichment (6-mer frequency, TF over GST control)","1.16 fold enrichment (6-mer frequency, TF over GST control)","1.2 fold enrichment (6-mer frequency, TF over GST control)","1.2 fold enrichment (6-mer frequency, TF over GST control)"
CTTATG,"1.52 fold enrichment (6-mer frequency, TF over GST control)","1.35 fold enrichment (6-mer frequency, TF over GST control)","1.43 fold enrichment (6-mer frequency, TF over GST control)","1.53 fold enrichment (6-mer frequency, TF over GST control)","1.47 fold enrichment (6-mer frequency, TF over GST control)","1.42 fold enrichment (6-mer frequency, TF over GST control)","1.64 fold enrichment (6-mer frequency, TF over GST control)","1.4 fold enrichment (6-mer frequency, TF over GST control)"
